# Assay outcomes (PubChem)
# HP1b binding inh – inhibitors of HP1-beta chromodomain binding to methylated histone tails; P83916; AlphaScreen HP1-beta / biotin-H3K9me3 peptide binding; Potency, µM (top dose mostly 114 µM), usual class: inhibitors; actives 0.56% (n = 390,000); AID 540317; further: nearly all actives have a fitted effect of over 70% in size
#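 HP1-beta protein (50 nM final) preincubated 30 min at room temperature with biotinylated H3(1-18)K9me3 peptide (50 nM) in PBS pH 7.4, 0.01% Tween-20, then compound added for 30 min. AlphaScreen streptavidin donor/nickel chelate acceptor beads (10 ug/mL final), 30 min dark, luminescence read.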
# Sfp inh – Sfp phosphopantetheinyl transferase inhibition; Q9F4F7; Biochemical Sfp PPTase activity, qHTS; Potency, µM, most hits filed as inhibitors; actives 3.5% (n = 310,000); AID 1490;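 further: the enzyme is Sfp with the accession as filed and its product quenches rhodamine fluorescence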
#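 Sfp 15 nM + cpd, 15 min RT; start w/ rhodamine-CoA 5 uM, BHQ-2-YbbR 12.5 uM (final); 50 mM Hepes pH 7.6, 10 mM MgCl2, 0.01% NP-40, 0.01% BSA; read 525/598 nm at 0 and 30 min.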
# BAZ2B inh – inhibitors of human BAZ2B bromodomain; AlphaScreen BAZ2B-H3K14Ac peptide displacement; Potency, µM (doses to about 114 µM), hits mostly inhibitors; actives 4.4% (n = 360,000); AID 504333; further: nearly all actives have a fitted effect of over 60% in size
#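 Protein-peptide AlphaScreen: BAZ2B 50 nM, b-H3K14Ac 50 nM, 1x PBS pH 7.4 + 0.01% Tween-20. Preincubation 30 min RT; cpd 30 min RT (top 110 uM); beads 20 min RT, light-protected.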
# L3MBTL1 inh – blocks human L3MBTL1. actives 0.66% (n = 230,000). Potency, µM (titrated, usually from 57.1 µM), hits mostly inhibitors. Q9Y468. AlphaScreen L3MBTL1–H3K9me1 peptide binding; further: nearly all actives have a fitted effect of over 60% in size
#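 L3MBTL1 50 nM + b-AHA-H3(1-15)K9me1 75 nM, 30 min RT; compound added, 30 min RT; streptavidin donor/Ni-chelate acceptor beads 10 ug/mL each final, 30 min RT dark; AlphaScreen read.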
# JMJD2A Tudor – blocks the human JMJD2A Tudor domain; actives 4.4% (n = 390,000); Potency, µM (doses to about 114 µM), usual class: inhibitors; O75164; AlphaScreen JMJD2A-Tudor / H3K4me3 peptide binding; AID 504339; further: nearly all actives have a fitted effect of over 50% in size
# G9a block – inhibitors of human histone lysine methyltransferase G9a; Q96KQ7; actives 8.8% (n = 350,000); Potency, µM (top dose mostly 102 µM), usual class: inhibitors; G9a H3K9 monomethylation, AlphaScreen, 2 h; further: nearly all actives have a fitted effect of over 75% in size
#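 Using a bead-based AlphaScreen, monomethylated H3K9 product from 2 h room-temperature reactions (G9a 20 nM, peptide 500 nM, SAM 20 uM) was detected with 0.5 ug/mL rabbit anti-H3K9me1 antibody.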
# Hits are given with their value; n = inactive; u = inconclusive; x = no result given; [ ] = remark or other dose. Compounds with a hit are over-represented: about 12% of the library has one in this group of screens. The call rests on the fitted dose curve; in most records, active means well fitted curve in the direction sought with a large enough effect; inconclusive means small, poorly fitted or top-dose-only effect, or another doubt; inactive means no such curve, though single readings can be large; an effect the other way counts as inactive or inconclusive.
SMILES,HP1b binding inh,Sfp inh,BAZ2B inh,L3MBTL1 inh,JMJD2A Tudor,G9a block
CC[n+]1c(/C=C/N(C)c2ccccc2)n(-c2ccccc2)c2ccc(-c3nc4ccccc4s3)cc21,n,45µM,n,n,35µM,25µM
COc1cccc(-c2nc(CS(=O)CC(=O)NCCCOC(C)C)c(C)o2)c1 (stereo unspecified),n,n,n,n,n,45µM
CCn1cc(C(=O)O)c(=O)c2cc(S(=O)(=O)N3CCCCCC3)ccc21,n,n,71µM,x,n,x
O=[N+]([O-])c1cc([N+](=O)[O-])c2nonc2c1Nc1ccccc1O,n,u,n,x,n,u
CCCOc1ccc(N2C(=O)CC(N3CCN(c4nc5ccccc5s4)CC3)C2=O)cc1 (stereo unspecified),n,n,n,n,n,45µM
CCN(CC)c1ccc(/C=N/NC(=O)OC(C)(C)C)cc1,n,n,u,n,n,50µM
COc1ccc(OC)c(C2C(C(=O)c3ccco3)=C(O)C(=O)N2Cc2cccnc2)c1 (stereo unspecified),n,n,u,x,n,u
COC(=O)c1ccc(NC(=S)Nc2ccc(O)cc2)cc1,n,u,n,n,n,50.1µM
Cc1n[nH]c(=O)c2c(NC(=O)CSc3c(Cl)cccc3Cl)oc(C)c12,n,x,n,n,n,13µM
O=C(CN(Cc1ccc(F)cc1)C(=O)CCC(=O)Nc1ccccn1)NCc1ccc(F)cc1,n,n,n,x,n,n
Cc1ccc(CNC(=O)c2ccc(CSCc3ccccc3Cl)o2)cc1,n,x,n,x,n,n
CC(C)(C)[C@H]1COC(=O)[C@@H](Cc2ccc(F)cc2)CC/C=C/C[C@@H](CC(=O)N[C@H](CO)Cc2ccccc2)C(=O)N1,n,x,x,n,n,x
CC(C)(C)S(=O)N1Cc2ccc(CO)cc2[C@@H]1CCO (stereo partly specified),n,x,x,x,n,x
CSc1ccc(CNc2ccc(C)c(C)c2)cc1,u,u,50.1µM,n,39.8µM,89.1µM
CCOC(=O)c1[nH]cnc1C(=O)N[C@@H](C)c1ccccc1,n,x,56µM,n,n,n[0.501 µM]
O=C(O)CCC(=O)NNc1ncnc2ccccc12,n,56µM,u,n,n,n
COCCn1c(C)cc(C(=O)CSc2cc(C)c3ccc(OC)cc3n2)c1C,n,n,n,n,u,71µM
CC(CN1CCN(Cc2ccccc2)CC1)c1ccccc1 (stereo unspecified),n,n,n,n[2.29 µM],89µM,n[0.501 µM]
CCOC(=O)C1(CCCc2ccccc2)CCN(Cc2ccn[nH]2)CC1,n,n,n,n,n,50µM
COc1ccc(CN2CCNC(=O)C2CC(=O)NC2CCCCCCC2)cc1OC (stereo unspecified),n,n,n,x,n,n
CCN(CC)CCCn1c2c(c(SCC(=O)N3CCCc4ccccc43)nc1=O)CCC2,n,x,n,n,n,n
Brc1cccc(/C=N\n2cnnc2)c1,n,n,n,n,n,n
CC(=O)Nc1ccc(S(=O)(=O)Nc2cc(C)ccn2)cc1,n,n,n,n,n,50µM
O=C1c2[nH]nc(-c3ccccc3O)c2C(c2cccc(O)c2)N1Cc1ccco1 (stereo unspecified),n,n,u,n,u,x
CC(OC(=O)c1ccc(Cl)nc1)C(=O)N1CCc2ccccc21 (stereo unspecified),n,x,n,n,n,n
COc1cccc(C(NC(C)=O)c2ccc3cccnc3c2O)c1 (stereo unspecified),n,n,18µM,u,56µM,u
CC(C)(C)OC(=O)N1CCC(c2c(C(=O)N3CCN(C(=O)c4ccco4)CC3)cnn2-c2ccccc2)CC1,n,x,n,x,n,n
C#CCn1c(=NC(=O)CN2C(=O)CCC2=O)sc2cccc(OC)c21,n,n,n,n,n,n
O=C(Nc1nccs1)c1cccnc1Cl,n,n,n,x,n,n
CSCC[C@H](NC(=O)OC(C)(C)C)c1nnc(SCC=C(C)C)o1,n,n,n,n,n,50µM
